# From PMC12136788
# Where a chain is given by its changes, count along the chain named. In all, about 24,000 sequences were measured (“enrichment r”: median about 0.99, highest 2% from about 3.7 on). What follows is part of a selection rich in the highest values, with near analogues and random picks from the rest.
# T1: UNK ZnF1-3 (human, UniProt Q9C0B0 31-174)
# T1 sequence: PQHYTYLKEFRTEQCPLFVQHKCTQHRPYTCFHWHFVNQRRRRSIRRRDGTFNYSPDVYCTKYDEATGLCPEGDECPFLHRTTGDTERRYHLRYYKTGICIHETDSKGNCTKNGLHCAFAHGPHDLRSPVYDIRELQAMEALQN
# B1: chr14:35505469:35505470:+_ENSMUSG00000041408_ENSMUST00000048263|mus_hu|motif|central (ssRNA)
# RNA: GGGAGUUCUACAGUCCGACGAUCCUGUAUGGUAACAUUACAAACUGACAAGCAAGAUGGAUGUAAAACAGUGUAAUCUCGGGUCCGUCCAACUGUCCCUCUAAAACUGGUCCCACAACUUACACCCCCUUUCUUUGCCUGAUUCAACAGAGGAUUGAGCAUCA
# B2: chr6:72561926:72561927:-_ENSMUSG00000056429_ENSMUST00000070524|mus_mus|motif|central (ssRNA)
# RNA: GGGAGUUCUACAGUCCGACGAUCGUAAAUAAAACAUCACCAGAGGAGAGUGUCAUCAAAGUGCCGGUGCAAAACCUGAAGCGGUCCCAUCUCUGCCAGCCCAGACUUGCCACCAAACCCCAGAGGAGGUCACAGUCUUUUCAUCAACAGAGGAUUGAGCAUCA
# B3: chr2:153237265:153237266:-_ENSMUSG00000061411_ENSMUST00000109784|mus_mus|mus_mus_mus_hu_False|8_28 (ssRNA)
# RNA: GGGAGUUCUACAGUCCGACGAUCAAAAAAAAAAAAAAAAAAGUGUCCUUGUGCCCAAAGUCUCAGGUGCUUGGAGUGUGGCUAGAAACAGCUCUUUUGGAUCCCACCUCUUUCAGAAACAAAAUGUCCAACUGGUGGAGGCAGCAACAGAGGAUUGAGCAUCA
# B4: chr2:153237265:153237266:-_ENSMUSG00000061411_ENSMUST00000109784|mus_mus|mus_mus_mus_hu_False|8_78 (ssRNA)
# RNA: B3 RNA with G66A, G115A
# B5: chr8:80553714:80553715:+_ENSG00000104435_ENST00000220876|hu_mus|FALSE|FALSE (ssRNA)
# RNA: GGGAGUUCUACAGUCCGACGAUCAGCCUCCAGCUUUUUCUGAAUCUCCUCCAGAGACAGGUCUUUCUUCUUUGGAGAAGCUAGAGUUCGUGGAGCUUCUGAGAUGGGAGAUGGUGGCUUCAAGAUCAGCUCAAAAGCCUGGCCCAACAGAGGAUUGAGCAUCA
# B6: 26295160_26295280_2512_CDS_ENSMUSG00000026924_ENSMUST00000091252|mouse|control|control (ssRNA)
# RNA: GGGAGUUCUACAGUCCGACGAUCUCCCUUUUCUGGAUGAUGAACAACCUCUGAAGGUUUUGGUUUUACAGGAACAUAAAGUGCAGGGGCAGCAGGGGCUAGAAGGACAUUGCCACCAAAAUCUGGCAGCUCAUUUUGUGCCCACAACAGAGGAUUGAGCAUCA
# B7: chr2:153237265:153237266:-_ENSMUSG00000061411_ENSMUST00000109784|mus_mus|mus_mus_mus_hu_False|8_58 (ssRNA)
# RNA: B3 RNA with U78C, G79A, G115A
# B8: chr2:153237265:153237266:-_ENSMUSG00000061411_ENSMUST00000109784|mus_mus|mus_mus_mus_hu_False|1_8 (ssRNA)
# RNA: B3 RNA with G115A, G137A, A138G, G140C, C141A, A142G
# B9: 130210676_130211900_346_CDS_ENSG00000197958_ENST00000361436|human|control|control (ssRNA)
# RNA: GGGAGUUCUACAGUCCGACGAUCAAAAGUGAUAUUCCCACUGUGUUUAAUGUUUUUCUGUUUCUUUCUGUCUCUUGGUGGUUCCUUGAGGGCUUUGAUGAUCAGGGCAGAGGCAGAAGGCACCACCUCAAUCUGGGCCUGUCUCAACAGAGGAUUGAGCAUCA
# B10: 1003750_1005305_5821_CDS_ENSG00000060237_ENST00000535572|human|control|control (ssRNA)
# RNA: GGGAGUUCUACAGUCCGACGAUCAUGAACAGACUUUGCAUCUUCUGACUUAUUUUUACCCUCUUUCUGGGCACCGUCUGCUGCAACAGAAACCUGAAAUCGUCCCAUCUUAAAAACACCAGCUCCUGAACUAGUUGCUAGGACCAACAGAGGAUUGAGCAUCA
# B11: 9430860_9430980_9933_3pUTR_ENSMUSG00000040209_ENSMUST00000041124|mouse|control|control (ssRNA)
# RNA: GGGAGUUCUACAGUCCGACGAUCUUUAAAAAGAACCAACUACUAUUUGACUCUAACCCAAUCCUUCAGUAUCUGGUAUGCGCUUUGUUUUUUCCCUUGCUAACACUAGGCCCUUUCUGUGCACUGCCAGCCAAGCACAGGCAGCAACAGAGGAUUGAGCAUCA
# B12: 93812015_93812135_631_5pUTR_ENSG00000117505_ENST00000370272|human|control|control (ssRNA)
# RNA: GGGAGUUCUACAGUCCGACGAUCGAUUUCUCAAAAAGUCGCCCUCGGAGAGUGAUCCCGGGGGGUGCUUUGCGAAGAGGGUGCAGAAAAUGAACGGAGGAGCAGCUGGCUUGAGGGCUGGGAACACUCGCGUGUGUGAGAGAUCAACAGAGGAUUGAGCAUCA
# B13: chr5:128448638:128448639:+_ENSG00000066583_ENST00000173527|hu_mus|hu_hu_hu_mus_False|28_28 (ssRNA)
# RNA: GGGAGUUCUACAGUCCGACGAUCGGCACUCGCCUUAAUUAGGUUCUGAAUUUCCUUGAACUUCGGGUGGUCUUUGUCAGCCACCAGCUGUAGGAGGACAGCCUCACUCGUGGUCACGAUGAUCCCAGUGCGGGCAAGACGCUCCAACAGAGGAUUGAGCAUCA
# B14: chr4:103718443:103718444:-_ENSG00000109332_ENST00000394803|perfect_dup|FALSE|FALSE (ssRNA)
# RNA: GGGAGUUCUACAGUCCGACGAUCAAAGCUGGAAGAACUUAAGUCUUCUCAGAUGAGCAUGUGAAUGAAUGGAGGGAGGUAAACAAAAAAUAAAAUUAAAAAAGAUGAGGUCUGAUAGGGGAGCAGCCGGAUAAGAAAAUCAAACAACAGAGGAUUGAGCAUCA
# B15: chr4:117881997:117881998:-_ENSMUSG00000033295_ENSMUST00000150096|mus_hu|FALSE|FALSE (ssRNA)
# RNA: GGGAGUUCUACAGUCCGACGAUCCAGAAGUCAUACAAAAUAAGGAUCCAAAGUGAACUCAAGAAAAAAAAAAACAAAACAAAAUAAACCCCAACCCCUACAGUGGCCCAUUCUGCAGAUACGGAUUCGCGAAAGGAAAAAUCACAACAGAGGAUUGAGCAUCA
# B16: chr9:15453159:15453160:+_ENSG00000164975_ENST00000490969|hu_hu|FALSE|FALSE (ssRNA)
# RNA: GGGAGUUCUACAGUCCGACGAUCAUGAUGCACAAGCCUUAUGUCAGUAAUGACAAUGACAUGUUCACAGUCUCCCUGAUGACAGUAUAAGUAAGGAAAACCCAGUUUAAUACACAAGUCAUUGAAGGUGAAAUCUUCCAUUCUCAACAGAGGAUUGAGCAUCA
# B17: chr15:12740188:12740189:-_ENSMUSG00000022195_ENSMUST00000057256|mus_hu|FALSE|FALSE (ssRNA)
# RNA: GGGAGUUCUACAGUCCGACGAUCAUAAAUGAAGUAUGAAUGAAUCUCAUACAGCUCAACAGACCUGGGGGAAAAGUGAAGACAAACAAACAAACAAACAAAAAAAAAAACAAAACCCUAAAAAAUACUUAAGGAAGACAGAUACAACAGAGGAUUGAGCAUCA
# B18: 176792147_176792267_4022_3pUTR_ENSG00000144320_ENST00000272748|human|control|control (ssRNA)
# RNA: GGGAGUUCUACAGUCCGACGAUCACAUGAUAGGGAGUAAAAGGCAGAGGCCAGCUUCAGAUGGGGAGUUUGGGAAGGCAUCUCUCUGAGGAGGCAAAAUUUAAGCUGAAAUCUGAGGCAGGAAAGGGCAUGGUCAGAGAACUGCAACAGAGGAUUGAGCAUCA
# B19: chr10:60895279:60895280:-_ENSMUSG00000020091_ENSMUST00000020288|mus_mus|FALSE|FALSE (ssRNA)
# RNA: GGGAGUUCUACAGUCCGACGAUCACUGGAAGAUGUUUUGUUAAAAAAGUUGUAGUUCAAAAUUGUACUGAAAACUUAUCUAAAAAUAGGUCUGUAGUCAUCUUAAAAAUAAAAGGUCUCUCCUCUGAUAAGGAGAGACUGAUACAACAGAGGAUUGAGCAUCA
# B20: chr6:48548902:48548903:+_ENSMUSG00000052751_ENSMUST00000163452|mus_mus|FALSE|FALSE (ssRNA)
# RNA: GGGAGUUCUACAGUCCGACGAUCAAGGAACAAAACAAGACCCAGUAGGCAGAAGUCAUAGGAAAGCAGAAUCCAAUCACUAUAAGUAAGAAAUGUCUAACAAUUAGACUCGCCCUACGAUAGAAGUAGUGCCUUCUGGAGGUACAACAGAGGAUUGAGCAUCA
# B21: chr2:47635579:47635580:+_ENSG00000095002_ENST00000543555|hu_hu|motif|central (ssRNA)
# RNA: GGGAGUUCUACAGUCCGACGAUCACUCUAUACUGACGAACCAGAAGAAGAUCUUUUACAAAAGAUUCAAAAUUCAUUUUACGGAGCACAACACUCUGCAGAUUCUUUGCUCCUGCCGGCCCCAUGUACUUGAUCACCCCCUGGCAACAGAGGAUUGAGCAUCA
# B22: 54500970_54501090_1431_3pUTR_ENSMUSG00000039156_ENSMUST00000071083|mouse|control|control (ssRNA)
# RNA: GGGAGUUCUACAGUCCGACGAUCAGCUGCAUCUCAGCAUUUUGCCUCUUAAUAUUGUAGUACUGUACUUCAACUUCGUGUGUUAGCUGAAGCCAUUUCUGUAGUGCGUCAGGGACAGACCAGCUGCUUCUCAGUUCAAACUCCCAACAGAGGAUUGAGCAUCA
# Molecular target: T1, UNK ZnF1-3
# Assay: nsRBNS (natural sequence RNA bind-n-seq); RBNS binding buffer (assumed for nsRBNS): 25 mM Tris pH 7.5, 150 mM KCl, 3 mM MgCl2, 0.01% Triton X-100, 500 ug/ml BSA, 20 U/ml SUPERase-In, 4 C; UNK is unkempt and MSI1 is Musashi-1; names of the RNAs are library labels; protein concentration not given here; high values mean tight binding
row,Binder,binding signal [enrichment R]
1,B1,1.1
2,B2,3.38
3,B3,3.73
4,B4,4.8
5,B5,0.56
6,B6,1.58
7,B7,3.36
8,B8,4.46
9,B9,0.682
10,B10,1.34
11,B11,0.957
12,B12,1.73
13,B13,0.734
14,B14,21.1
15,B15,7.45
16,B16,1.02
17,B17,6.86
18,B18,3.56
19,B19,0.617
20,B20,2.2
21,B21,1.41
22,B22,1.01
